# Among all 100,000 compounds or so, about 770 (0.77%) were called active. Rule as the data show it: active = inhibition above about 50%; inactive = the rest. The entries come from a sample that favours actives as a whole.
# Target: Gag-Pol polyprotein (Human immunodeficiency virus type 1 group M subtype B (isolate HXB2)) (UniProt P04585)
# Assay: RNase H inhibition, HIV 1 Gag Pol polyprotein, FRET biochemical assay, screening (AID 372)
# Conditions: HIV-1 RT RNase H, FRET RNA/DNA substrate fluorescence; at 10 µM; active compounds read high
row,SMILES,inhibition
1,Cc1cc2nn(-c3ccccc3)nc2cc1NC(=O)c1ccc(Cl)cc1Cl,41% (inactive)
2,Cc1cc(C)n(C(=O)C(C)N2C(=O)c3ccccc3C2=O)n1 (stereo not given),43% (inactive)
3,O=C1NC(=O)N(Cc2ccco2)C(=O)/C1=C\c1ccc(-c2ccc(Cl)c([N+](=O)[O-])c2)o1,35% (inactive)
4,O=C(/C=C/c1cccc([N+](=O)[O-])c1)Nc1ccc(-c2nc3ccccc3o2)cc1,54% (active)
5,Cc1ccc2nc(-c3ccc(NC(=S)NC(=O)c4cccc(F)c4)cc3)sc2c1,56% (active)
6,Cc1ccc(C(=O)COC(=O)c2cccc(N3C(=O)C4C5C=CC(C6CC56)C4C3=O)c2)cc1 (stereo not given),9% (inactive)
7,O=C(Nc1nc2ccc3ccccc3c2s1)c1ccc(Cl)cc1,54% (active)
8,Cc1c(C(=O)O)cccc1-n1c(C)ccc1C,58% (active)
9,Cc1oc2ccc(OCc3ccc([N+](=O)[O-])cc3)cc2c1C(=O)OC(C)C,13% (inactive)
10,COc1ccc(C(=O)NNC(N)=S)cc1,0% (inactive)
11,CC1=C(C(=O)OC2CCCC2)C(c2ccccc2Cl)NC(=O)N1C (stereo not given),5% (inactive)
12,CCOC(=O)Cc1csc(N/N=C\c2c(Cl)ccc(Cl)c2Cl)n1,20% (inactive)
13,COc1cccc(C(=O)NC(=S)Nc2ccc(-c3nc4cc(C)ccc4o3)c(O)c2)c1,53% (active)
14,CC1=C(C(=O)OC(C)C)C(c2cccc(F)c2)C2=C(CCCC2=O)N1 (stereo not given),4% (inactive)
15,CCOC(=O)C1=C(C)N=c2s/c(=C\c3ccc(-c4cc(Cl)ccc4Cl)o3)c(=O)n2C1c1ccc(OC)cc1 (stereo not given),50% (active)
16,Cc1ccc2oc(-c3ccc(NC(=O)COc4ccc(Cl)cc4)cc3)nc2c1,28% (inactive)
17,COc1ccc(OC)c(/C=C2\C(=O)NC(=S)N(c3ccc(Br)cc3)C2=O)c1,12% (inactive)
18,O=[N+]([O-])c1ccc(N/N=C/c2ccc(Cl)c([N+](=O)[O-])c2)cc1,8% (inactive)
19,O=C1CC(c2ccccc2)CC(O)=C1C=NCc1ccc(F)cc1 (stereo not given),8% (inactive)
20,N#CC1=C(SCC(=O)Nc2ccccc2)NC(=O)CC1c1ccco1 (stereo not given),7% (inactive)
21,CCOC(=O)C1=c2s/c(=C\c3ccc(O)cc3)c(=O)n2C(N)=C(C#N)C1c1ccc(O)cc1 (stereo not given),67% (active)
22,Cc1ccccc1NC(=O)c1cc(S(=O)(=O)Nc2ccc(Br)cc2)ccc1Cl,10% (inactive)
23,O=C(NC(=S)Nc1ccc(Cl)cn1)c1cccc(F)c1,13% (inactive)
24,CC(=O)Oc1cc(C)cc2oc(=O)c(Cc3ccccc3)c(C)c12,23% (inactive)

row,SMILES,inhibition
1,C=CCc1cccc2cc(C(=O)NNC(=O)c3ccc(OC)cc3)c(=O)oc12,1% (inactive)
2,CCc1c(C)c2ccc(OCc3ccccc3)c(C)c2oc1=O,16% (inactive)
3,O=C(Cc1ccccc1)Nc1ccc(C(=O)Nc2ccc(Cl)cc2Cl)cc1,59% (active)
4,COc1ccc(-n2nnnc2SCC(=O)Nc2c(C)cc(C)cc2C)cc1,12% (inactive)
5,Cc1ccc(S(=O)(=O)/N=C2/C=C(Sc3nnnn3-c3ccccc3)C(=O)c3ccccc32)cc1,43% (inactive)
6,COc1ccc(C(=O)NC(=S)Nc2cc(-c3nc4ccccc4s3)ccc2Cl)cc1OC,10% (inactive)
7,Cc1ccc(NC(=O)C(=O)NCc2ccc3c(c2)OCO3)cc1,4% (inactive)
8,O=C1NC(=O)C(=Cc2cn(-c3ccccc3)nc2-c2ccc(Cl)cc2)C(=O)N1,41% (inactive)
9,C=CCc1cccc2cc(C(=O)N3CCCCC3)c(=O)oc12,1% (inactive)
10,CC1=NN(c2ccc(S(N)(=O)=O)cc2)C(=O)/C1=C\c1ccc(-c2cccc(Cl)c2C)o1,67% (active)
11,Cc1ccc2nc(-c3c(-c4ccccc4)c4cc(C)ccc4[nH]c3=O)cc(-c3ccccc3)c2c1,31% (inactive)
12,N=C1S/C(=C\c2ccc3c(c2)OCO3)C(=O)N1c1ccc(F)cc1,43% (inactive)
13,COc1ccc(-c2nc3cc(NC(=S)NC(=O)c4ccccc4C)ccc3o2)cc1,7% (inactive)
14,CCC(=O)Nc1ccc2nc(SCC(=O)Nc3ccc(C(C)=O)cc3)sc2c1,14% (inactive)
15,O=C(Nc1nnc(Cc2ccc(Cl)cc2Cl)s1)Nc1ccc(Cl)cc1Cl,66% (active)
16,C/C(=N\Nc1ccc([N+](=O)[O-])cc1)c1ccc([N+](=O)[O-])o1,8% (inactive)
17,COc1ccccc1NC(=O)CN(c1ccc(Cl)cc1Cl)S(=O)(=O)c1ccccc1,13% (inactive)
18,Cc1ccc(-c2nc3ccccc3c(=O)[nH]2)cc1,7% (inactive)
19,COc1ccc(C=C2C(=O)NC(=S)NC2=O)cc1OC(=O)c1cccc2ccccc12,26% (inactive)
20,CC(c1ccccc1)C1CC(=O)N(c2ccc(F)cc2)C1=O (stereo not given),0% (inactive)
21,Cc1ccc([N+](=O)[O-])cc1-c1ccc(/C=C2/C(=O)NC(=O)N(C)C2=O)o1,27% (inactive)
22,C=CCc1cccc2cc(C(=O)Nc3ccccc3)c(=O)oc12,12% (inactive)
23,Cc1ccc(N2C(=O)NC(=O)/C(=C\c3ccc(OCC(=O)O)c(Br)c3)C2=O)cc1,3% (inactive)
24,Cc1ccc(-c2nc3cc(Cl)cc(Cl)c3o2)cc1N,0% (inactive)

row,SMILES,inhibition
1,O=c1[nH]c(=S)n(-c2ccc(Br)cc2)c(O)c1/C=C1\C=Nc2ccccc21,20% (inactive)
2,CCN(CC)c1nc(-c2ccccc2)c2cc(Cl)ccc2n1,12% (inactive)
3,O=C1NC(=Nc2ccc(F)cc2)S/C1=C/c1cccc(Br)c1,40% (inactive)
4,O=C(Nc1nccs1)c1ccc(N2C(=O)c3cccc([N+](=O)[O-])c3C2=O)cc1,56% (active)
5,CCOc1ccc(C(=O)NCc2ccco2)cc1OCC,50% (active)
6,COc1ccc(OC)c(C=Nc2ccc(I)cc2)c1,9% (inactive)
7,Cc1cc(-c2ccc(C)o2)c(C#N)c(SCC(=O)c2ccccc2)n1,1% (inactive)
8,Cc1ccc(-c2n[nH]c(=S)n2N=Cc2ccc(-c3ccccc3)cc2)cc1,56% (active)
9,COc1ccc(OC)c(/C=C2/SC(=S)N(c3ccc(Cl)cc3)C2=O)c1,4% (inactive)
10,COc1cc(OC)cc(C(=O)Nc2ccc3oc(-c4ccc(Cl)c(Cl)c4)nc3c2)c1,56% (active)
11,O=C1NC(=O)N(Cc2ccccc2)C(=O)/C1=C/c1ccc(-c2ccc([N+](=O)[O-])cc2)o1,63% (active)
12,Cn1cccc1/C=C1/C(=O)NC(=S)N(c2cccc(Cl)c2)C1=O,31% (inactive)
13,Cc1cccc(-c2nc3cc(NC(=O)c4sc5ccccc5c4Cl)ccc3o2)c1,37% (inactive)
14,O=C1NC(=O)N(c2ccccc2F)C(=O)/C1=C/c1ccc(OCc2cccc(C(=O)O)c2)cc1,4% (inactive)
15,COc1ccc(C=Nc2ccc(Cl)c(Cl)c2)c2ccccc12,32% (inactive)
16,CCOc1cc(/C=C2\SC(N)=NC2=O)ccc1OCCOc1ccc(Cl)c(C)c1,30% (inactive)
17,O=C(N/N=C/c1ccc(I)cc1)C1CC(=O)N(c2ccccc2)C1 (stereo not given),9% (inactive)
18,COc1cc(C(=O)Nc2ccc(NC(=O)c3ccccc3)cc2)cc(OC)c1OC,10% (inactive)
19,CCc1nn(-c2ccccc2)c2nc(-c3ccccc3C)c3cc(OC)c(OC)cc3c12,13% (inactive)
20,O=C(O)c1ccc(N/N=C/c2ccccc2C(F)(F)F)cc1,6% (inactive)
21,COc1cccc(NC(=O)Nc2nnc(-c3ccccc3I)s2)c1,0% (inactive)
22,O=C(O)c1ccccc1C(=O)Nc1ccc2c(c1)C(=O)c1ccccc1C2=O,0% (inactive)
23,Cc1ccc(NC(=O)c2c(NC(=O)C(F)(F)F)sc3c2CCCCC3)c(C)c1,23% (inactive)
24,Cc1ccc(/C=C2\SC(=S)N(CCc3ccccc3)C2=O)cc1,3% (inactive)

row,SMILES,inhibition
1,N#C/C(=C/c1ccccc1OCc1ccccc1F)c1ccc([N+](=O)[O-])cc1,54% (active)
2,O=C(O)c1c[nH]c2ccc(Br)cc2c1=O,13% (inactive)
3,COc1ccc2ccccc2c1/C=C1\C(=O)NC(=O)N(Cc2ccccc2)C1=O,40% (inactive)
4,Cc1cc(C)c2c(=O)[nH]c(SCC(=O)c3ccc(F)cc3)nc2n1,11% (inactive)
5,COc1ccc(C2C(C#N)=C(N)OC3=C2C(=O)CC(c2ccccc2)C3)cc1C (stereo not given),9% (inactive)
6,CCCC(=O)Nc1ccc(NC(=O)c2ccccc2[N+](=O)[O-])cc1,7% (inactive)
7,Cc1ccc2nc(-c3ccc(NC(=O)c4cccc(F)c4)cc3)sc2c1,43% (inactive)
8,Cc1ccc(Nc2cc(N3CCN(c4ccccc4Cl)CC3)c([N+](=O)[O-])cc2[N+](=O)[O-])cc1,13% (inactive)
9,O=C(N/N=C/c1ccc2ccccc2c1)c1ccc(O)c(O)c1,73% (active)
10,CCC1CCc2c(sc(NC(=O)c3ccc(Br)o3)c2C(=O)OC)C1 (stereo not given),13% (inactive)
11,Cc1ccccc1N1C(=O)/C(=C\c2cn(CC(=O)Nc3ccccc3)c3ccccc23)C(=O)NC1=S,26% (inactive)
12,Cc1cc(OCC(=O)N2CCN(c3ccccn3)CC2)ccc1Br,24% (inactive)
13,COc1ccc(C(=O)NC(=S)Nc2ccc(-c3nc4ccc(C)cc4o3)cc2)cc1,12% (inactive)
14,S=C(NCCOc1cccc2ccccc12)Nc1cccc2ccccc12,45% (inactive)
15,COc1cccc(OC)c1OCC(O)CN1CCC(CN2C(=O)c3cccc4cccc(c34)C2=O)CC1 (stereo not given),19% (inactive)
16,Oc1cc(-c2ccccc2)c2c(c1)C1CCCCC1(N1CCOCC1)O2 (stereo not given),0% (inactive)
17,Cc1cc(-c2ccc(/C=C3/C(=O)NC(=O)N(Cc4ccco4)C3=O)o2)ccc1Br,58% (active)
18,N#Cc1c(-c2ccc(Br)cc2)cc(-c2ccco2)c(C#N)c1N,58% (active)
19,CCC(C(=O)Nc1nc(-c2ccccc2)c(C)s1)c1ccccc1 (stereo not given),10% (inactive)
20,O=C1NC(=S)S/C1=C/c1ccc(Cl)cc1,10% (inactive)
21,Cc1nnc(SCc2ccc(F)cc2)s1,0% (inactive)
22,Cc1ccc2nc(-c3ccc(NC(=O)/C=C/c4ccco4)cc3)oc2c1,11% (inactive)
23,C=CCN1C(=O)/C(=C\c2ccc(-c3ccc(Br)cc3)o2)C(=O)NC1=S,32% (inactive)

# Source: PubChem BioAssay AID372 (MTDP, 2006)
